# Assay results as given in article PMC5540273 (PLoS ONE, 2017).
# Columns and labels:
# Settings in all cases: concentration: 1 μM,replicates: in singlicate; n = 1
# [1] = system: DYRK1B
# [2] = system: DYRK2
# [3] = system: EIF2AK1
# [4] = system: EPHA1
# [5] = system: EPHA2
# [6] = system: EPHA3
# [7] = system: EPHA4
# [8] = system: EPHA5
# [9] = system: EPHA6
# [10] = system: EGFR
# 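Also: KINOMEscan kinase panel screen.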
SMILES,%Inh [1] [%],%Inh [2] [%],%Inh [3] [%],%Inh [4] [%],%Inh [5] [%],%Inh [6] [%],%Inh [7] [%],%Inh [8] [%],%Inh [9] [%],%Inh [10] [%]
CCN(CC)CCCCNc1ncc2cc(-c3c(Cl)cccc3Cl)c(NC(=O)NC(C)(C)C)nc2n1,1,0,46,99.6,99.6,99.4,91.5,95.9,95.6,
CN(C)CCOc1ccc(-c2cc(-c3c[nH]nc3-c3ccccn3)ccn2)cc1 [GW835314],22,17,93.7,18,10,18,90,5,84,28
CC(C)N1C(=O)Cc2cc(Nc3ncc(C(F)(F)F)c(NCc4cccc(S(C)(=O)=O)c4)n3)ccc21,38,19,0,4,0,9,1,3,3,0
Cc1ccc2c(-c3ccncc3)c(-c3ccc(F)cc3)nn2c1.Cl [GW461484],4,9,0,10,8,13,0,0,5,43
Cc1occc1-c1nc(N)c(OC[C@@H](N)Cc2c[nH]c3ccccc23)cc1-c1cc2c(C)n[nH]c2cn1 [GSK1660450],91.6,92.1,12,16,13,30,14,0,32,97.2
Cl.Cl.Nc1nc(-c2ccc3c(N)n[nH]c3c2)cc(N2CCCC(NC(=O)c3ccccc3)C2)n1 (stereo not shown) [GSK2286775],18,80,0,13,0,0,15,0,6,28
Cc1cc2cn[nH]c2cc1-c1cccc2c(N)c(C(N)=O)nnc12,0,23,26,17,0,0,8,89,0,56
O=C(NCCNc1ccnc(NCc2ccc(F)cc2)n1)c1cc2ccccc2s1 [GSK1379944],0,0,0,10,17,0,22,0,19,23
CN(C)CC(O)COc1ccc(Nc2nccc(-c3cnn4nc(N5CCOCC5)ccc34)n2)cc1 (stereo not shown) [GW767488],69,87,42,34,0,9,8,9,0,17
Cc1n[nH]c2ccc(-c3cc(OC[C@@H](N)Cc4ccccc4)cnc3-c3ccoc3)cc12.O=C(O)C(F)(F)F.O=C(O)C(F)(F)F [GSK507358],49,40,0,5,0,43,0,0,4,87
CCN(CC)CCOc1ccc(Nc2ncc3cc(-c4c(Cl)cccc4Cl)c(=O)n(C)c3n2)cc1 [SB-601273],14,11,96.9,100,100,96.6,100,99.8,97.9,
C[C@@H]1CCN(C(=O)CC#N)C[C@@H]1N(C)c1ncnc2[nH]ccc12,0,0,6,6,0,0,0,0,0,
Cl.Cl.NC[C@H](Cc1ccc(C(F)(F)F)cc1)NC(=O)c1cc(Br)c(-c2ccnc3[nH]ccc23)s1 [GSK1487252],41,33,0,26,14,0,19,0,29,30
Cl.Oc1cc(-c2nc(-c3ccccc3)[nH]c2-c2ccncc2)ccc1Cl [SB-386023],0,5,0,59,0,5,0,23,36,20
C=CC(=O)Nc1cc2c(Nc3ccc(F)c(Cl)c3)ncnc2cc1OCCCN1CCOCC1 [GW781483],23,17,11,25,0,13,5,7,,
CNC(=O)c1ccccc1Sc1ccc2c(/C=C/c3ccccn3)n[nH]c2c1,0,0,6,12,9,0,0,0,0,
O=C(NCCCN1CCOC1=O)c1cnc(NCc2cc(Cl)ccc2Cl)nc1NC1CCCC1,21,0,0,12,25,0,14,17,28,0
C[C@H]1Oc2cc(cnc2N)-c2c(nn(C)c2C#N)CN(C)C(=O)c2ccc(F)cc21,6,0,0,53,48,0,1,24,33,9
CCn1c(-c2nonc2N)nc2c(C#CC(C)(C)O)nc(OCCN)cc21.Cl.Cl [GSK902056],4,0,8,19,19,21,15,0,11,24
Cc1cc(C(=O)Nc2ccc(Oc3ccc4nc(NC(=O)C5CC5)cn4n3)cc2)nn1-c1ccccc1,0,0,0,45,29,0,48,6,46,0
NC(=O)c1cc(-c2ccccc2)cc2c(C3CCNCC3)c[nH]c12 [GSK301362],45,23,0,18,10,0,6,0,3,25
Cl.Cl.NC[C@H](CC1CCCCC1)NC(=O)c1cc(Br)c(-c2ccnc3[nH]ccc23)s1 [GSK1581427],71,67,0,42,12,0,13,0,25,23
Cc1ccc(-n2nc(C(C)(C)C)cc2NC(=O)Nc2ccc(OCCN3CCOCC3)c3ccccc23)cc1 [GW839464],100,14,0,52,,,6,0,23,33
Nc1nc(Nc2ccccc2)cc(-c2ccc3c(N)n[nH]c3c2)n1 [GSK2225749],19,88,0,0,32,0,0,0,0,16
COc1ccc(C[C@@H](CN)NC(=O)c2cc(Br)c(-c3ccnc4[nH]ccc34)s2)cc1.Cl.Cl [GSK1389063],91.3,69,7,52,17,44,25,0,33,37
C[C@@H](Oc1cc(-c2cnn(C3CCNCC3)c2)cnc1N)c1c(Cl)ccc(F)c1Cl,0,30,14,93.5,82,37,49,51,90.2,0
CC(C)Nc1cc(-c2ccc3c(N)n[nH]c3c2)nc(N)n1 [GSK2221681],14,87,0,0,0,0,0,0,0,58
